From PubChem BioAssay (Tox21)
Where “and” joins values, the source holds several entries; their conditions need not be identical. Identical values can stand only once. Inconclusive results are not listed. Calls of active or inactive are those of the source. Unless noted, calls come from the whole dose curve; as a rule, active = well fitted curve in the direction sought with a large enough effect in the repeat runs; inconclusive = weak or mixed curves; inactive = no such curve, though single readings can be large; an effect the other way counts as inactive or inconclusive.

Assays:
[1] = qHTS assay to identify small molecule agonists of the androgen receptor (AR) signaling pathway in the presence of an antagonist - cell viability counter screen (AID 1259379); note: nearly all actives have a fitted effect of over 25% in size; note: potency is the fitted concentration of half-maximal effect
Summary of the method: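 Cytotoxicity is assessed by CellTiter-Fluor in MDA-kb2 cells carrying an MMTV-driven luciferase reporter. Cells receive 3.0uM nilutamide plus compounds at 15 concentrations and incubate 16 hr at 37C without CO2 before fluorescence reading.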

[2] = qHTS assay to identify small molecule agonists of the estrogen receptor beta (ER-beta) signaling pathway - cell viability counter screen (AID 1259380); note: nearly all actives have a fitted effect of over 30% in size; note: potency is the fitted concentration of half-maximal effect
Summary of the method: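 Cytotoxicity is measured in parallel with the reporter screen: after 16 hr compound exposure at 37C and a 2 hr LiveBLAzer step, CellTiter-Glo is added to the same ER-beta-UAS-bla HEK293T wells and luminescence read after 30 min.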

[3] = biological target: Androgen receptor (Homo sapiens) (UniProt P10275); assay: qHTS assay to identify small molecule agonists of the androgen receptor (AR) signaling pathway in the presence of an antagonist (AID 1259381; calls by dose curve; note: nearly all actives have a fitted effect of over 15% in size)
Summary of the method: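 Agonist-mode confirmation screen: human MDA-kb2 cells stably expressing luciferase under an MMTV promoter bearing AR and GR response elements, co-treated with 3.0uM nilutamide (final). Luminescence measured after 16hr compound incubation.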

[4] = qHTS assay to identify small molecule antagonists of the estrogen receptor beta (ER-beta) signaling pathway - cell viability counter screen (AID 1259382); note: nearly all actives have a fitted effect of over 55% in size; note: potency is the fitted concentration of half-maximal effect
Summary of the method: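 Cytotoxicity counter screen multiplexed with the beta-lactamase antagonist assay: GripTite HEK293T ER-beta-bla cells were treated 16 hr with test chemicals in the presence of 1nM 17-beta-estradiol, and viability was measured by CellTiter-Glo.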

[5] = biological target: Thyrotropin receptor (Homo sapiens) (UniProt P16473); assay: qHTS assay to identify small molecule antagonists of the thyroid stimulating hormone receptor (TSHR) signaling pathway (AID 1259385; calls by dose curve; note: nearly all actives have a fitted effect of over 20% in size; note: potency is the fitted concentration of half-maximal effect)
Summary of the method: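 Antagonist mode: compound-treated TSHR-expressing HEK293 cells were stimulated with 1.5 ng/mL TSH (final) in presence of Ro20-1724 for 30 min at RT. HTRF cAMP detection after 1 h; each compound tested at 15 concentrations, triplicate.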

[6] = qHTS assay to identify small molecule agonists of the estrogen receptor alpha (ER-alpha) signaling pathway in the presence of an antagonist - cell viability counter screen (AID 1259386);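 note: cells exposed to compounds for 22 h at 37 °C before the viability read; nearly all actives have a fitted effect of over 30% in size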; note: potency is the fitted concentration of half-maximal effect
Summary of the method: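 Cytotoxicity was measured in parallel with the ERE-luciferase agonist screen, in the same wells. The cells were VM7Luc4E2, which endogenously express ER-alpha, and treatment was with compounds plus 10.0nM ICI-182,780 for 22hr.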

[7] = biological target: Progesterone receptor (Homo sapiens) (UniProt P06401); assay: qHTS assay to identify small molecule agonists of the progesterone receptor (PR) signaling pathway (AID 1346784; calls by dose curve; note: nearly all actives have a fitted effect of over 30% in size)
Summary of the method: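 Cells (PR-UAS-bla HEK 293T, GripTite) were plated in assay medium containing 2% charcoal-stripped FBS and incubated 6 hr. Test compounds in DMSO were added for 16 hr at 37C. FRET substrate was then loaded for 2 hr at room temperature before fluorescence reading.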

[8] = biological target: Progesterone receptor (Homo sapiens) (UniProt P06401); assay: qHTS assay to identify small molecule antagonists of the progesterone receptor (PR) signaling pathway (AID 1346795; active = well fitted inhibition curve with a large enough effect in the signal ratio in the repeat runs, not every such curve was filed as active; the % refers to the signal ratio; note: potency is the fitted concentration of half-maximal effect)
Summary of the method: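 Antagonist mode: compounds tested against 1 nM (final) promegestone stimulation in HEK293T cells expressing PR-UAS-bla reporter, 16 hr at 37C, 5% CO2; beta-lactamase activity detected via B/G FRET substrate after 2 hr at room temperature.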

[9] = qHTS assay to identify small molecule agonists of the progesterone receptor (PR) signaling pathway - cell viability counter screen (AID 1346799; calls by dose curve; note: nearly all actives have a fitted effect of over 45% in size; note: potency is the fitted concentration of half-maximal effect)
Summary of the method: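 Cells (PR-UAS-bla HEK293T) are plated at 3,000/well in 2% charcoal-stripped FBS medium, rested 6 hr, dosed and incubated 16 hr at 37C. CellTiter-Glo is then added and luminescence measured after 30 min at room temperature.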

[10] = Human pregnane X receptor (PXR) small molecule agonists, qHTS cell viability counter screen (AID 1346977); note: nearly all actives have a fitted effect of over 50% in size; note: potency is the fitted concentration of half-maximal effect
Summary of the method: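 Cytotoxicity counter screen run in the same wells as the PXR luciferase assay, using PXR-Luc HepG2 cells in charcoal-stripped serum medium. Viability: CellTiter-Fluor fluorescence after 24hr compound treatment.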

[11] = biological target: Estrogen receptor beta (Homo sapiens) (UniProt Q92731); assay: qHTS assay to identify small molecule antagonists of the estrogen receptor beta (ER-beta) signaling pathway (AID 1259378; active = well fitted inhibition curve with a large enough effect in the signal ratio in the repeat runs, not every such curve was filed as active; the % refers to the signal ratio; note: potency is the fitted concentration of half-maximal effect)
Summary of the method: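 Antagonist mode: compounds added to beta-lactamase reporter HEK293T ER-beta-UAS cells stimulated with E2 (1nM final), 16 hr at 37C. LiveBLAzer B/G FRET substrate, 2 hours room temperature, fluorescence read-out.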

[12] = biological target: Estrogen receptor (Homo sapiens) (UniProt P03372); assay: qHTS assay to identify small molecule agonists of the estrogen receptor alpha (ER-alpha) signaling pathway in the presence of an antagonist (AID 1259383; calls by dose curve; note: top concentration of the series differs between compounds; nearly all actives have a fitted effect of over 15% in size)
Summary of the method: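 Agonist-mode confirmation in the presence of the ER antagonist ICI-182,780 at 10.0nM final. Breast-derived VM7Luc4E2 reporter cells were exposed to compounds for 22hr, and ERE-driven luciferase was quantified by luminescence.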

[13] = qHTS assay to identify small molecule agonists or antagonists of the thyroid stimulating hormone receptor (TSHR) signaling pathway - wild type cell line counter screen (AID 1259384; calls by dose curve)
Summary of the method: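 Counter screen in untransfected Hek293: compounds (15-point titration, triplicate) plus phosphodiesterase inhibitor Ro20-1724 added after 18 h plating; 30 min RT. Intracellular cAMP via competitive d2/cryptate immunoassay, 1 h incubation.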

[14] = qHTS assay to identify small molecule agonists of the TGF-beta/Smad signaling pathway (AID 1346859; active = well fitted activation curve with a large enough effect in the signal ratio in the repeat runs, not every such curve was filed as active; the % refers to the signal ratio; note: series mostly up to about 77 µM)
Summary of the method: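 Reporter line: HEK 293T with stably integrated SBE-controlled beta-lactamase. Compound exposure lasts 5 hr at 37 C and 5% CO2; substrate loading follows for 2 hr at room temperature, with emission read at 460 and 530 nm.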

[15] = biological target: Thyrotropin-releasing hormone receptor (Homo sapiens) (UniProt P34981); assay: qHTS assay to identify small molecule antagonists of the thyrotropin-releasing hormone receptor (TRHR) signaling pathway (AID 1346877; active = well fitted inhibition curve with a large enough effect in the repeat runs, not every such curve was filed as active; note: series mostly up to about 51 µM)
Summary of the method: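 Antagonism is measured as suppression of the calcium response to 1 nM TRH in TRHR-HEK293 cells that have been dye-loaded for 2 h at 37 °C after overnight plating. Each compound is tested at 15 concentrations in triplicate.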

[16] = biological target: Thyrotropin-releasing hormone receptor (Homo sapiens) (UniProt P34981); assay: qHTS assay to identify small molecule agonists of the thyrotropin-releasing hormone receptor (TRHR) signaling pathway (AID 1346891; calls by dose curve;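 note: HEK293 cells expressing TRHR with calcium dye readout; series mostly up to about 58 µM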)
Summary of the method: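 Cells: TRHR-Hek293, seeded and incubated 18 h. Dye loading: 2 h at 37 °C. Compound added from DMSO stock by pin tool. Read-out: kinetic calcium fluorescence over 3 min.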

[17] = qHTS assay to identify small molecule antagonists of the progesterone receptor (PR) signaling pathway - cell viability counter screen (AID 1346798); note: series mostly up to about 92 µM; nearly all actives have a fitted effect of over 50% in size
Summary of the method: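 Counter screen for cytotoxicity: viability of PR-UAS-bla HEK293T cells was measured with CellTiter-Glo luminescence following 16 hr compound exposure in the presence of R5020.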

[18] = qHTS assay to identify small molecule antagonists of the TGF-beta/Smad signaling pathway - cell viability counter screen (AID 1346824); note: nearly all actives have a fitted effect of over 50% in size; note: potency is the fitted concentration of half-maximal effect
Summary of the method: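 Cytotoxicity counter-screen run in the same wells as the beta-lactamase Smad reporter read: CellTiter-Glo luminescence after 30 min at room temperature. HEK 293T SBE-bla cells had 5 hr compound exposure at 37 C with TGF-beta1 (0.25 ng/mL stock).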

[19] = qHTS assay to identify small molecule agonists of the TGF-beta/Smad signaling pathway - cell viability counter screen (AID 1346829); note: nearly all actives have a fitted effect of over 45% in size; note: potency is the fitted concentration of half-maximal effect
Summary of the method: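 Cytotoxicity counter screen: CellTiter-Glo luminescence (30 min, room temperature) measured in the SBE-bla HEK 293T reporter wells after 5 hr compound treatment at 37 C and the 2 hr substrate step.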

[20] = biological target: Estrogen receptor beta (Homo sapiens) (UniProt Q92731); assay: qHTS assay to identify small molecule agonists of the estrogen receptor beta (ER-beta) signaling pathway (AID 1259377; active = well fitted activation curve with a large enough effect in the signal ratio in the repeat runs, not every such curve was filed as active; the % refers to the signal ratio)
Summary of the method: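 Agonist mode cell assay in GripTite HEK293T cells expressing an ER-beta fusion that drives beta-lactamase from an Upstream Activator Sequence; 16 hr compound exposure at 37C, then 2 h LiveBLAzer B/G FRET substrate at room temperature, fluorescence read-out.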

Measured: Potency

Sequence of Androgen receptor (Homo sapiens) (P10275 whole entry, looked up): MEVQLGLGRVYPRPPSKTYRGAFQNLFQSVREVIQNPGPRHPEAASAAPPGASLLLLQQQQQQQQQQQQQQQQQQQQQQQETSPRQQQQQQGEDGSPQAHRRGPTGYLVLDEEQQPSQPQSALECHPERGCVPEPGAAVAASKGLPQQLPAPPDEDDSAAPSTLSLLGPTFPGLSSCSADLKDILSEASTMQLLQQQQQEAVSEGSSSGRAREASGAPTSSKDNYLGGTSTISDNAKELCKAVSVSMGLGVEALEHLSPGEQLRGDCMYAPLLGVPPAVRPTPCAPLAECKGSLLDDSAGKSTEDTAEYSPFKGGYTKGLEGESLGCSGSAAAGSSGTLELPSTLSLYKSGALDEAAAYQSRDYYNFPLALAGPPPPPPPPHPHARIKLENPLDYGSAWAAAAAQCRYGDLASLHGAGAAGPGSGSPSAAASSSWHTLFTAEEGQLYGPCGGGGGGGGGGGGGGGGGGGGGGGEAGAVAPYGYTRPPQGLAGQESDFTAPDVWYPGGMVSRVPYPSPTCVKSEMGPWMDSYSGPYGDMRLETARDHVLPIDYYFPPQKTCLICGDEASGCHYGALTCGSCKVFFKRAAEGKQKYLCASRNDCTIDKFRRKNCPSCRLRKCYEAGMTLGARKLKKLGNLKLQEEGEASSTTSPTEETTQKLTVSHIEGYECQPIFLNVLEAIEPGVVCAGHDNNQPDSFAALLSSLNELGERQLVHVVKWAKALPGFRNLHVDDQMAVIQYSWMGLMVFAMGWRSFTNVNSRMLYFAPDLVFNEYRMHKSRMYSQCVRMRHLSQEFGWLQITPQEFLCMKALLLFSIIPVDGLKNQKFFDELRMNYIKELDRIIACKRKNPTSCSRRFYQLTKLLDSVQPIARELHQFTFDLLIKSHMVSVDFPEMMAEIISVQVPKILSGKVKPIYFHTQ
Sequence of Thyrotropin-releasing hormone receptor (Homo sapiens) (P34981 whole entry, looked up): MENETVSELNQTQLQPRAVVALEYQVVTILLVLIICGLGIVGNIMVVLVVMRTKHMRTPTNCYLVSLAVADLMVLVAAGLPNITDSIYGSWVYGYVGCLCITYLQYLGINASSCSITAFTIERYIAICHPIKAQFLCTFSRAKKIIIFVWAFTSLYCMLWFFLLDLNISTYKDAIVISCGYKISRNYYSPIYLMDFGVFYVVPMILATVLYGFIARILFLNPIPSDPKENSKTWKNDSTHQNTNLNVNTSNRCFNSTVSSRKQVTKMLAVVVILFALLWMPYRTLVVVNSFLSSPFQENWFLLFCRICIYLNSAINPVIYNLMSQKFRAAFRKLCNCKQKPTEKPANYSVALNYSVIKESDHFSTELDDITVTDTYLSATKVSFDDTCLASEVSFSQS
Sequence of Thyrotropin receptor (Homo sapiens) (P16473 whole entry, looked up): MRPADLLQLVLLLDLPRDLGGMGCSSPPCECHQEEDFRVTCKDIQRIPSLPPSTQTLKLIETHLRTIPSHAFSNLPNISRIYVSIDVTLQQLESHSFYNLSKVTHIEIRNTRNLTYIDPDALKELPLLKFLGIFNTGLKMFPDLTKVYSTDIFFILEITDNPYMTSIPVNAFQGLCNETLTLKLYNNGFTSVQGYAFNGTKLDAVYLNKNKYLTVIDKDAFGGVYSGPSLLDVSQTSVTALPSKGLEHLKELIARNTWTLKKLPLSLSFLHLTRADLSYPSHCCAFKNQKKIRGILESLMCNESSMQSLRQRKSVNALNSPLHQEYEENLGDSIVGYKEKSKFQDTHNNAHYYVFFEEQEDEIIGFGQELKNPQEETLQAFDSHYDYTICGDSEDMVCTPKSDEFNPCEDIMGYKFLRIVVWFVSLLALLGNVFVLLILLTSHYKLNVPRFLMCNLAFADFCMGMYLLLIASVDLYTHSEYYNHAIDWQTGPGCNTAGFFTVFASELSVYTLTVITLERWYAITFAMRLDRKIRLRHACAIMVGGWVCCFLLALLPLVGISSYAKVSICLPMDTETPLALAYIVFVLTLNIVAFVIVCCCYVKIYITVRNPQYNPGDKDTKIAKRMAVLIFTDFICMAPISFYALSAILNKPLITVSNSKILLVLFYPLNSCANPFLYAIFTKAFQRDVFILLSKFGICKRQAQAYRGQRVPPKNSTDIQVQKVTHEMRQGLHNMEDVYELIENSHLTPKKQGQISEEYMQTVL
Sequence of Estrogen receptor beta (Homo sapiens) (Q92731 whole entry, looked up, the tested form may be a part): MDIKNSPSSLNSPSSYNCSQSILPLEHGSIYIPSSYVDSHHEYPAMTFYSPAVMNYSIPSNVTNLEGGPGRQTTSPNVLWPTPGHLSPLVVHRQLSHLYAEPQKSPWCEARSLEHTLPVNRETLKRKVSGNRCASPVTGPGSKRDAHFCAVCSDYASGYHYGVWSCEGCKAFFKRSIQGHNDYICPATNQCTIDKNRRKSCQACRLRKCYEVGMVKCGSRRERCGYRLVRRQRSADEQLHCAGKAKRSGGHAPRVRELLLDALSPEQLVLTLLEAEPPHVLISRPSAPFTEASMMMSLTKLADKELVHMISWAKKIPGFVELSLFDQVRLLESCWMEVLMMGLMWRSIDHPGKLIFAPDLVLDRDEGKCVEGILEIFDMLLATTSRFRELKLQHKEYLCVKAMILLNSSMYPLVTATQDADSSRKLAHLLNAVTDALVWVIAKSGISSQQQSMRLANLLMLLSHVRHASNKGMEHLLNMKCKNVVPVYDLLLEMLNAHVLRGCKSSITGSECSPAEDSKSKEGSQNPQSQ
Sequence of Estrogen receptor (Homo sapiens) (P03372 whole entry, looked up): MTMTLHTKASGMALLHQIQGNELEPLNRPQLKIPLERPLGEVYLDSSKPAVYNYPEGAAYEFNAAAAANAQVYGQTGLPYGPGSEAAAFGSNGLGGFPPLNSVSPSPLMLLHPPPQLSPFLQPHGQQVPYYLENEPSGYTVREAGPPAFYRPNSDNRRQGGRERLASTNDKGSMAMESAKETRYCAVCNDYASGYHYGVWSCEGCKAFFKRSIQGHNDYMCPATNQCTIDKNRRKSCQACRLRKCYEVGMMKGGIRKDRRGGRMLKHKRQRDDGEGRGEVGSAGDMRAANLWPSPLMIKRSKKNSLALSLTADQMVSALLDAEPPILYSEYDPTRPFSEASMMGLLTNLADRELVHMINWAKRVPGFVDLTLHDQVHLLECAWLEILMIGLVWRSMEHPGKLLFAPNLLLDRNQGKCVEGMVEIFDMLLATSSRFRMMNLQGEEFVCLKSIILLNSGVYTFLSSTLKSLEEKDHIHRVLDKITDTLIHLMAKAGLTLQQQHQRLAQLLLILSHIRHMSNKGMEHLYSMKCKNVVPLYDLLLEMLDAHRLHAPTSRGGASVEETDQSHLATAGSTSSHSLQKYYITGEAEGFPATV
Sequence of Progesterone receptor (Homo sapiens) (P06401 whole entry, looked up): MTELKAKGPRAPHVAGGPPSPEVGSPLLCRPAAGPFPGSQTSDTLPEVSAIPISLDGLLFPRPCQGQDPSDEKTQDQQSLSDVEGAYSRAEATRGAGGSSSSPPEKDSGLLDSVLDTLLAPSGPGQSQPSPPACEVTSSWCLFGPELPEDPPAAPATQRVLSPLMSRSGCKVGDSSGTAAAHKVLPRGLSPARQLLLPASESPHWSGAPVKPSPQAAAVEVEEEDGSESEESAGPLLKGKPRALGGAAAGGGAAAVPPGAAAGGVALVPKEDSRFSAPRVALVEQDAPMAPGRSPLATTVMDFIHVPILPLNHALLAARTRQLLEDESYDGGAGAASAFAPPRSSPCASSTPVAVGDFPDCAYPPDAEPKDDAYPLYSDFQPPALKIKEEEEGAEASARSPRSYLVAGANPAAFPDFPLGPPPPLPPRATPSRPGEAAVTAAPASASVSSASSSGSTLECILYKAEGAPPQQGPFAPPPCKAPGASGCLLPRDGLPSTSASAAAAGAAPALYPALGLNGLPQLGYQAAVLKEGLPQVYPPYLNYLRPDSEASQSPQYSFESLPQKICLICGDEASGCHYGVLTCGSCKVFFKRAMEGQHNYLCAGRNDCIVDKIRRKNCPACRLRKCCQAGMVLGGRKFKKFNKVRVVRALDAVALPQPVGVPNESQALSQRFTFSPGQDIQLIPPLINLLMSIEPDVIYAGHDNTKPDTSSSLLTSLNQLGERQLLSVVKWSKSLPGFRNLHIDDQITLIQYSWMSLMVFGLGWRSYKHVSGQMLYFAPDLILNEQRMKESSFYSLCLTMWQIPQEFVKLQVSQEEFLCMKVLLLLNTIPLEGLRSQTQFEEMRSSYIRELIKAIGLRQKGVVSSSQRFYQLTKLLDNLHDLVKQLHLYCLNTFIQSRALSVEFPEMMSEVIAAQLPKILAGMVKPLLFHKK

Cc1c(O)cccc1C(=O)N[C@@H](CSc1ccccc1)[C@H](O)CN1C[C@H]2CCCC[C@H]2C[C@H]1C(=O)NC(C)(C)C
inactive: [3] | [5] | [7]
active: [1] 53 µM and 23.7 µM | [2] 23.7 µM and 18.8 µM | [4] 16.8 µM and 23.7 µM | [6] 29.8 µM and 11.9 µM | [8] 13.3 µM and 21.1 µM | [9] 26.6 µM | [10] 16.8 µM and 13.3 µM

Nc1cc(Cl)c(-c2cc(Cl)c(N)cc2Cl)cc1Cl
active: [11] 8.63 µM | [1] 54.4 µM and 48.6 µM | [2] 21.7 µM and 24.3 µM | [4] 17.2 µM and 27.3 µM | [8] 2.73 µM | [9] 30.6 µM and 21.7 µM | [10] 50.1 µM and 68.6 µM
inactive: [3] | [12] | [13] | [6] | [14] | [15] | [16]

CCN1CCCC1CNC(=O)c1cc(S(=O)(=O)CC)c(N)cc1OC (stereo unspecified)
not listed: [3] | [11] | [13] | [20]
inactive: all other assays above

CCN(CC)CCOc1ccc(/C(=C(\Cl)c2ccccc2)c2ccccc2)cc1
active: [11] 0.266 µM | [1] 44.2 µM and 29.8 µM | [2] 49.6 µM and 29.8 µM | [4] 44.2 µM and 29.8 µM | [5] 29.8 µM | [10] 39.4 µM and 26.6 µM
inactive: [3] | [13] | [6] | [18] | [14]

CC(=O)O[C@]1(C(C)=O)CC[C@H]2[C@@H]3C[C@H](C)C4=CC(=O)CC[C@]4(C)[C@H]3CC[C@@]21C
inactive: [1] | [2] | [4] | [12] | [13] | [5] | [6] | [8] | [18] | [19] | [10]

CC(=O)CC(=O)Nc1ccc2[nH]c(=O)[nH]c2c1
not listed: [3] | [11] | [13] | [17] | [19] | [20]
inactive: all other assays above

CCCCCCCCCCCCc1ccccc1O
inactive: [3] | [14] | [15] | [16]
active: [11] 1.35 µM | [1] 61.1 µM | [4] 47.9 µM and 43.3 µM | [6] 68.6 µM | [9] 53.8 µM and 30.6 µM | [18] 54.2 µM and 54.9 µM | [19] 49 µM | [10] 47.9 µM and 30.6 µM

NCCCCCC(=O)O
not listed: [3] | [11] | [19] | [20]
inactive: all other assays above

CCC[C@H](N[C@@H](C)C(=O)N1[C@H](C(=O)O)C[C@@H]2CCCC[C@@H]21)C(=O)OCC
not listed: [3] | [11] | [15] | [16] | [20]
inactive: all other assays above

CCCOC(=O)c1cc(O)c(O)c(O)c1
not listed: [2] | [3] | [6] | [10] | [11] | [13] | [15] | [16]
inactive: all other assays above
